Growth data for 13 compounds are collected here from PubChem BioAssay (NCI).

Test systems include NCI-H23 lung; NCI-H226 lung; NCI-H322M lung; HOP-62 NSCLC; NCI-H460 lung; HOP-92 NSCLC; NCI-H522 lung; A549/ATCC NSCLC; 786-0 renal; COLO 205 colon.
Common to all, as to assay: NCI-60 one-dose screen, 48 h (100 = growth as untreated, 0 = no growth, -100 = all killed)
Common to all, as to conditions: 10 µM unless noted

This is part of a sample that, as a whole, favours compounds with a hit. Of some 83,000 tested, about 20% had one in any assay.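 The endpoint reported here, percent growth, reads 100 for growth as untreated, 0 for no net growth and -100 for all cells dead.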 Unmarked numbers belong to inactive results. The source made the active and inactive calls. The calls were made as follows: active = growth percent below 10; inactive = the rest.

With `Cc1ccc(-c2nn(C)c(=O)c3noc(-c4ccc(C)cc4)c23)cc1`, the growth is 43.1% with NCI-H23 lung; 58% in the assay with NCI-H226 lung; 56.4% in the assay on NCI-H322M lung; 28.1% in the assay with HOP-62 NSCLC; 22.7% with NCI-H460 lung; 14.2% in the assay on HOP-92 NSCLC. In addition, the growth in the assay with NCI-H522 lung is 9.02% (active); in the assay on A549/ATCC NSCLC it was 46.2%; in the assay with 786-0 renal, 29%; in the assay on COLO 205 colon, 12.5%.
For the compound `O=C(Nc1nc2ccc(F)cc2s1)c1cccnc1Nc1ccc(Cl)cc1Cl`, the growth with NCI-H23 lung is 7.18% (active); with NCI-H226 lung, 52.6%; in the assay with NCI-H322M lung, 3.83% (active); in the assay with HOP-62 NSCLC, 63.5%; in the assay with NCI-H460 lung it was 5.22% (active); in the assay with HOP-92 NSCLC, -6.79% (active). The growth in the assay on NCI-H522 lung is 31.8%; with A549/ATCC NSCLC it was 17%; with 786-0 renal it was 45.8%; with COLO 205 colon it was 2.35% (active).
Turning to `CCN1C(=O)N(CC)C2Nn3c(s/c(=C4\C(=O)Nc5ccccc54)c3=O)=NC21` (stereo not given), the growth with NCI-H23 lung was 48.6%; with NCI-H226 lung, 79.3%; with NCI-H322M lung, 71.5%; in the assay with HOP-62 NSCLC it was 68.4%; in the assay on NCI-H460 lung, 23.7%; in the assay with HOP-92 NSCLC, 69.7%. Also, the growth was 15.4% in the assay on NCI-H522 lung, 55.1% in the assay on A549/ATCC NSCLC, 32% in the assay on 786-0 renal and 19.5% in the assay with COLO 205 colon.
As to `O=C(O)CCC(=O)Nc1nnc(-c2ccccc2)s1`, the growth was 99.7% in the assay on NCI-H23 lung; 116% in the assay with NCI-H226 lung; 105% with NCI-H322M lung; 94.2% in the assay on HOP-62 NSCLC; 104% in the assay with NCI-H460 lung; 93.1% in the assay with HOP-92 NSCLC. Besides, the growth in the assay on NCI-H522 lung is 80.1%; in the assay with A549/ATCC NSCLC, 102%; with 786-0 renal, 92.9%; in the assay with COLO 205 colon, 108%.
For the compound `CC1=C(SCCC(=O)OC(C[Se]C2=C(C)C(=O)c3ccccc3C2=O)C(=O)NC(C)(C)C)C(=O)c2ccccc2C1=O` (stereo not given), the growth was -42.7% (active) with NCI-H23 lung; -63.3% (active) in the assay with NCI-H226 lung; -79.8% (active) in the assay with NCI-H322M lung; -65.4% (active) with HOP-62 NSCLC; -59% (active) in the assay on NCI-H460 lung; -66.6% (active) with HOP-92 NSCLC. Also, the growth was -48.2% (active) with NCI-H522 lung, -40% (active) with A549/ATCC NSCLC, -86.1% (active) in the assay on 786-0 renal and -86.4% (active) with COLO 205 colon.
On to `O=C(N/N=C/c1c(Cl)cccc1Cl)c1ccc(C(F)(F)F)nc1Nc1cccc(C(F)(F)F)c1`, for which the growth in the assay with NCI-H23 lung was -10.6% (active); with NCI-H226 lung, 14.2%; with NCI-H322M lung, 1.62% (active); with HOP-62 NSCLC, 28.2%; with NCI-H460 lung, 7.11% (active); in the assay with HOP-92 NSCLC it was 7.35% (active). Also, the growth in the assay on NCI-H522 lung was -3.43% (active); with A549/ATCC NSCLC, 18.6%; with 786-0 renal it was 8.61% (active); with COLO 205 colon, -15.4% (active).
In the case of `C/C=C(\C)C(=O)N[C@H]1[C@@H](OC(C)=O)C[C@]2(C)C3CC[C@@]4(C)C(CC[C@@H]4C(C)N(C)C)C3CCC2[C@H]1O` (stereo not given in full), the growth with NCI-H23 lung is 74.4%; in the assay on NCI-H226 lung, 101%; in the assay with NCI-H322M lung it was 67.7%; in the assay on HOP-62 NSCLC, 91.9%; in the assay on NCI-H460 lung it was 59%; in the assay on HOP-92 NSCLC it was 71%. Also, the growth in the assay on NCI-H522 lung is 99.4%; in the assay with A549/ATCC NSCLC, 78.5%; in the assay with 786-0 renal, 66.1%; in the assay with COLO 205 colon, 75.8%.
Regarding `CN(C(=O)NCc1cccc(F)c1Cl)[C@H](COC(=O)Nc1cc2ccccc2cn1)CC(O)CO` (stereo not given in full), the growth in the assay with NCI-H23 lung is 96.5%; in the assay with NCI-H226 lung, 92.7%; in the assay with NCI-H322M lung it was 86.4%; with HOP-62 NSCLC, 64.8%; with NCI-H460 lung, 100%; with HOP-92 NSCLC it was 28%. The growth is 84.5% in the assay on NCI-H522 lung, 80.9% in the assay with A549/ATCC NSCLC, 68% in the assay on 786-0 renal and 111% in the assay with COLO 205 colon.
In the case of `Cc1cccc(OCC(O)CN2CCN(c3ccc(Cl)cc3)CC2)c1` (stereo not given), the growth in the assay on NCI-H23 lung was 95.2%; with NCI-H226 lung, 112%; in the assay with NCI-H322M lung, 125%; with HOP-62 NSCLC, 118%; in the assay with NCI-H460 lung, 108%; in the assay with HOP-92 NSCLC, 80%. In addition, the growth with NCI-H522 lung was 109%; with A549/ATCC NSCLC it was 98.5%; in the assay with 786-0 renal, 96.5%; with COLO 205 colon, 96.7%.
Take `Cc1cc(=O)[nH]c(=O)n1Cc1cn(-c2c3ccccc3nc3ccccc23)nn1`: the growth in the assay with NCI-H23 lung is 94%; in the assay with NCI-H226 lung, 105%; in the assay with NCI-H322M lung, 105%; in the assay with HOP-62 NSCLC, 95.6%; in the assay on NCI-H460 lung, 99.3%; with HOP-92 NSCLC, 67.6%. Also, the growth is -74.3% (active) with NCI-H522 lung, 92.3% in the assay on A549/ATCC NSCLC, 79.4% in the assay with 786-0 renal and 96.1% with COLO 205 colon.
Consider `N#Cc1c(Nc2cccc(Cl)c2)sc(C(=O)c2cc3cc(Cl)ccc3o2)c1N`, for which the growth in the assay with NCI-H23 lung is 77%; in the assay on NCI-H226 lung, 94%; in the assay with NCI-H322M lung, 113%; with HOP-62 NSCLC, 107%; in the assay with NCI-H460 lung, 46.7%; with HOP-92 NSCLC, 8.1% (active). Moreover, the growth with NCI-H522 lung was 34.8%; with A549/ATCC NSCLC it was 94.1%; in the assay with 786-0 renal, 96.9%; in the assay on COLO 205 colon, 89%.
Consider `CC(=O)O.CN1[CH-]N(Cc2ccc(C#N)cc2)c2ccccc21.[Ag+]`, for which the growth with NCI-H23 lung was 105%; with NCI-H226 lung it was 103%; in the assay on NCI-H322M lung, 105%; in the assay on HOP-62 NSCLC, 108%; with NCI-H460 lung it was 97.9%; in the assay on HOP-92 NSCLC, 116%. In addition, the growth is -89.1% (active) with NCI-H522 lung, 68% in the assay with A549/ATCC NSCLC, 103% with 786-0 renal and 54% in the assay with COLO 205 colon.
On to `CC(C)C(=O)Nc1ccc(-c2nc(-c3cccc(OCCN4CCOCC4)c3)c(-c3ccnc(Br)c3)[nH]2)cc1`, for which the growth with NCI-H23 lung is 55.6%; in the assay with NCI-H226 lung, 76.4%; in the assay with NCI-H322M lung it was 67.8%; in the assay on HOP-62 NSCLC, 55.2%; in the assay on NCI-H460 lung, 63.6%; in the assay with HOP-92 NSCLC, 61.3%. The growth is 68.7% in the assay on NCI-H522 lung, 63% in the assay with A549/ATCC NSCLC, -19.3% (active) with 786-0 renal and 43.3% in the assay on COLO 205 colon.
